Data on ten molecules can be found in paper PMC5540273 (PLoS ONE, 2017).

Bounds are passed on as bounds.
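Also: kd values determined as follow-up on hits from a single-replicate KINOMEscan panel screen.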

For the first assay, the system named is AAK1.
Regarding `Cc1cc(-c2ccc3c(c2)CC[C@@H](N[C@@H](C)c2ccccc2)C3)cnc1N.Cl` [GW412617], the affinity, expressed as Kd, was 3600 nM. Turning to `Cc1cccc(-c2nc(C)cc(Nc3ccncc3)n2)n1` [GSK257997], the Kd (in general, the equilibrium constant for the complex coming apart) was > 10000 nM.

As for `CN1C(=O)C(Nc2ccc(Cl)c(C(=O)O)c2)=C(c2ccc(Cl)cc2)C1=O` [SB-404290], the Kd is > 10000 nM.

Consider `COc1ccc(Nc2nccc(NCCNC(=O)Nc3ccccc3F)n2)cc1` [GSK1379901], for which the Kd is > 10000 nM. Same read-out and setting: to `O=C(Nc1n[nH]c2cc(-c3cccc(F)c3F)ccc12)C1CC1` [SB-733894] belongs 2100 nM.

The subject of a further assay is ABL1-nonphosphorylated.
As to `CC(=O)Nc1nc2cnc(Nc3cc(NC(=O)c4cccc(CCC#N)c4)ccc3C)nc2s1`, the Kd is > 10000 nM. Turning to `Cc1ccccc1-n1cnc2c(N)ncnc21` [SKF-97510], the Kd is > 10000 nM.

With `O=C(Nc1ccccc1)Nc1cccc(Oc2ccc3nccn3n2)c1`, the equilibrium dissociation constant (Kd) is 140 nM.

`Cc1cccc(-c2nc(-c3ccc(S(C)(=O)=O)cc3)sc2-c2ccnc(NCCc3ccccc3)c2)c1`: the Kd turned out to be 330 nM. The same measure, in the same setting: to `COc1ccc(Nc2nccc(-c3cccc(NC(=O)c4cc5cc(F)ccc5[nH]4)c3)n2)cc1` [GSK1229782] belongs 100 nM.
